This is a sample that favours compounds with a hit; in the whole collection about 12% have one here.
G9a block = qHTS Assay for Inhibitors of Histone Lysine Methyltransferase G9a; G9a H3K9 monomethylation, AlphaScreen, 2 h; Potency, µM (doses to about 102 µM), for the others: at the top dose activity, negative = inhibition, actives largely listed as inhibitors; hit rate 8.8% among 350,000; also: % is scaled to controls: 0 for no effect and ±100 for the full control effect; nearly all actives have a fitted effect of over 75% in size
Target sequence (Q96KQ7 913-1193 limits assumed): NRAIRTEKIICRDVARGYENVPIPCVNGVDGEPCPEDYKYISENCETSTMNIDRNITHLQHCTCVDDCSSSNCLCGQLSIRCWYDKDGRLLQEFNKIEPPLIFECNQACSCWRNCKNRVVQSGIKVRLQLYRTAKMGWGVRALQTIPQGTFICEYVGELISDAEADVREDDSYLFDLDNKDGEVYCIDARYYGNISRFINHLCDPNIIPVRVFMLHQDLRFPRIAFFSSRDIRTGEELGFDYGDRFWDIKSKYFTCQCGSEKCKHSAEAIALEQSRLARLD
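Compounds were preincubated with 20 nM G9a for 15 min, after which biotinylated H3K9 peptide (500 nM) and SAM (20 uM) started a 2 h room-temperature reaction. Monomethylated product was quantified by antibody-based AlphaScreen chemiluminescence.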
HP1b binding inh = HTS for Inhibitors of HP1-beta Chromodomain Interactions with Methylated Histone Tails; Chromobox protein homolog 1 (Homo sapiens), P83916; AlphaScreen HP1-beta / biotin-H3K9me3 peptide binding; Potency, µM (doses to about 114 µM), for the others: at the top dose activity change, negative = inhibition, usual class: inhibitors; hit rate 0.56% among 390,000; AID 540317, 2011; also: nearly all actives have a fitted effect of over 70% in size
Target sequence (P83916 whole entry, looked up): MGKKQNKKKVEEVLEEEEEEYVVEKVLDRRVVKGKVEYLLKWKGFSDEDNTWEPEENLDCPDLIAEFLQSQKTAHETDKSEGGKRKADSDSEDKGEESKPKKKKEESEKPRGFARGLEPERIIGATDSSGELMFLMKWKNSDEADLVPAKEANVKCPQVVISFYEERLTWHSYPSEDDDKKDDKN
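HP1-beta protein (50 nM final) preincubated 30 min at room temperature with biotinylated H3(1-18)K9me3 peptide (50 nM) in PBS pH 7.4, 0.01% Tween-20, then compound added for 30 min. AlphaScreen streptavidin donor/nickel chelate acceptor beads (10 ug/mL final), 30 min dark, luminescence read.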
BAZ2B inh = qHTS Assay for Inhibitors of BAZ2B | AID 504333, 2011 | hit rate 4.4% among 360,000 | Potency, µM (series often up to 114 µM), for the others: at the highest dose activity change, negative = inhibition, usual class: inhibitors | AlphaScreen BAZ2B-H3K14Ac peptide displacement; also: % is scaled to controls: 0 for no effect and ±100 for the full control effect; nearly all actives have a fitted effect of over 60% in size
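Compounds, titrated to a top concentration of 110 uM, were incubated 30 min at room temperature with preformed BAZ2B/acetyl-K14 H3 peptide complex (50 nM each). Proximity signal was measured by AlphaScreen after 20 min with beads.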
Sfp inh = qHTS Assay for Inhibitors of Bacillus subtilis Sfp phosphopantetheinyl transferase (PPTase). 4'-phosphopantetheinyl transferase ffp (Bacillus subtilis), Q9F4F7. Biochemical Sfp PPTase activity, qHTS. Potency, µM, inactives show largest response in the series, negative = inhibition, actives largely listed as inhibitors. hit rate 3.5% among 310,000;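 also: the enzyme is Sfp with the accession as filed and its product quenches rhodamine fluorescence; 0% = enzyme reaction without inhibitor and -100% = no enzyme wells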
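Fluorescence-quenching assay: 15 nM Sfp-PPTase preincubated 15 min at room temperature with compound, then 5 uM rhodamine-CoA and 12.5 uM BHQ-2-labelled YbbR peptide added. Fluorescence (ex 525/em 598 nm) read at start and after 30 min; difference gives rate.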
JMJD2A Tudor = qHTS Assay for Inhibitors of JMJD2A-Tudor Domain; hit rate 4.4% among 390,000; Potency, µM (titrated, usually from 114 µM), for inactives: at the top dose activity change, negative = inhibition, hits mostly inhibitors; AlphaScreen JMJD2A-Tudor / H3K4me3 peptide binding; Lysine-specific demethylase 4A (Homo sapiens), O75164; also: % is scaled to controls: 0 for no effect and ±100 for the full control effect; nearly all actives have a fitted effect of over 50% in size
L3MBTL1 block = qHTS Assay for the Inhibitors of L3MBTL1; Lethal(3)malignant brain tumor-like protein 1 (Homo sapiens), Q9Y468; AlphaScreen L3MBTL1–H3K9me1 peptide binding; Potency, µM (highest dose often 57.1 µM), inactives show top-dose activity, negative = inhibition, actives largely listed as inhibitors; hit rate 0.66% among 230,000; AID 485360, 2010; also: % is scaled to controls: 0 for no effect and ±100 for the full control effect; nearly all actives have a fitted effect of over 60% in size
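Displacement of a biotinylated histone H3(1-15) peptide monomethylated at Lys9 (75 nM) from L3MBTL1 (50 nM) was measured by AlphaScreen after a 30 min room-temperature compound incubation; cefsulodin titration served as intraplate control.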
Starred values were filed as active, the others as inactive; ? = inconclusive; . = no result shown; ! = not confirmed by another sample; [ ] = dose if it differs, or a comment. Calls follow the shape of the dose curve; as a rule, active = well fitted curve in the direction sought with a large enough effect; inconclusive = small, poorly fitted or top-dose-only effect, or another doubt; inactive = no such curve, though single readings can be large; an effect the other way counts as inactive or inconclusive. Potency is read from the fitted curve at half-maximal effect.

SMILES	G9a block	HP1b binding inh	BAZ2B inh	Sfp inh	JMJD2A Tudor	L3MBTL1 block
O=[N+]([O-])c1cccc(NP(=O)(N2CC2)N2CC2)c1	.	16.9%[57 µM]	.	.	-2.8%	.
O=C(O)[C@@H]1CSC(c2cccnc2)N1 (stereo partly drawn)	.	.	.	39.8µM*	.	.
COC(=O)Cn1cc(/C=C2\C(=O)NC(=O)N(c3ccccc3)C2=O)c2ccccc21	-4.9%	31.0%	-4.4%	-24.4%	-24.7%	-5.4%
N[C@@H](CSCCCO)C(=O)O	4.7%[59 µM]	.	.	50.1µM*	.	.
CCn1c(SCC(=O)NCc2ccccc2)nnc1C(CO)NC(=O)c1ccccc1 (stereo not drawn)	31.6µM*	5.9%	-16.5%	16.1%	-7.2%	.
O=C(O)CP(=O)(O)c1ccc(Cl)cc1	50.1µM*	28.6%	-35.6%	?	39.8µM*	0.4%
O=c1cc(-c2ccc(O)c(O)c2)oc2c(C3O[C@H](CO)[C@@H](O)[C@H](O)[C@H]3O)c(O)cc(O)c12 (stereo partly drawn)	79.4µM*	4.2%	?	-27.5%	?	10µM*
O=C(CN1CCCCC1c1cccnc1)c1ccccc1 (stereo not drawn)	.	.	.	-25.3%	.	.
Cc1nc2ccccc2n1C1CCN(Cc2nnnn2CCc2ccccc2)CC1	50.1µM*	11.3%	?	-14.0%	?	-3.2%
CC[C@@H](CO)NC(=O)[C@H]1C=C2c3cccc4[nH]cc(c34)C[C@H]2N(C)C1	.	.	.	20.4%	.	.
N[C@]1(C(=O)O)CC[C@@H](C(=O)O)C1 (racemic)	?	.	.	56.2µM*!	.	.
CCCCC(CC)CNCC(O)c1ccccc1 (stereo not drawn)	25.1µM*	-22.0%	.	-4.2%	7.08µM*	3.8%
COc1nnc(-c2ccc(N3CCCCC3)c(NC(=O)c3ccc(Cl)cc3)c2)c2ccccc12	?	13.4%	-7.4%	.	-7.2%	.
CCCN1CCC[C@@H]2Cc3nc(N)ncc3C[C@H]21	10.6µM*!	23.9%	.	.	-30.3%	.
CNC(C)Cc1ccc(OC)cc1 (stereo not drawn)	.	.	.	-6.0%	.	.
O=[N+]([O-])c1ccccc1CNCCc1ccc(F)cc1	7.94µM*	?	50.1µM*	-16.7%	10µM*	.
CC(C)c1cc2c(c(O)c1O)[C@]1(C(=O)O)CCCC(C)(C)C1CC2 (stereo partly drawn)	-38.2%[2.33 µM]	.	.	-107.5%	.	.
COc1ccc(CNC(=O)Cn2c(=O)oc3cc(S(=O)(=O)N4CCCC4)ccc32)cc1	-18.7%[59 µM]	33.9%	-23.7%	3.5%	-3.4%	.
O=P(/C(=N/O)N1CCCCC1)(N1CCOCC1)N1CCOCC1	56.2µM*	24.3%	7.9%	10.3%	2.1%	-2.1%
Cc1cccc(C)c1Oc1nc(-c2ccccc2)ncc1S(=O)(=O)c1ccccc1	-0.1%	44.8%	13.5%	17.0%	5.6%	-2.6%
CC(C)C[C@H]1C(=O)N2CCC[C@H]2[C@]2(O)O[C@](NC(=O)[C@@H]3C=C4c5cccc6[nH]c(Br)c(c56)C[C@H]4N(C)C3)(C(C)C)C(=O)N12	23.8µM*	.	.	-3.6%	.	.
O=C(NCCCN1CCCC1)c1ccc2c(c1)N(Cc1cccc(Cl)c1)C(=O)c1ccccc1S2=O (stereo not drawn)	39.8µM*	19.4%	-10.9%[57.1 µM]	-7.3%	-20.1%	.
O=C1NC(=O)C(=Cc2coc3ccccc3c2=O)C(=O)N1	35.5µM*	-2.4%	.	39.8µM*	-22.2%	.
CCOc1ccc(-n2c(-c3ccoc3)nc3ccccc3c2=O)cc1	?	-0.6%	-17.9%	-27.2%	-6.6%	.
C[C@@H](CO)NC(=O)[C@@H]1C=C2c3cccc4[nH]cc(c34)C[C@H]2N(C)C1	.	.	.	20.8%	.	.
SMILES	G9a block	HP1b binding inh	BAZ2B inh	Sfp inh	JMJD2A Tudor	L3MBTL1 block
O=C(O)c1ccc[nH]c1=S	3.55µM*	38.4%	39.8µM*	8.91µM*	0.891µM*	-1.2%
CCN1C[C@]2(C)CC[C@H](O)[C@@]34[C@@H]5C[C@@H]6[C@@H](OC)C[C@@](O)(C5[C@H]6O)[C@@H](C[C@@H]23)[C@@H]14	15.0%[12.7 µM]	.	.	.	.	.
CN(C)c1ccc(CNC(=O)Cn2c(=O)oc3cc(S(=O)(=O)N4CCCCCC4)ccc32)cc1	11.2µM*	-33.2%	25.1µM*	.	?	.
O=P(Oc1ccccc1)(Oc1ccccc1)c1ccccc1	.	79.8%	0.891µM*	-17.2%	34.4%	31.1%
C=CCN1C(=O)NC(=O)C(CCc2ccncc2)(CCc2ccncc2)C1=O	.	52.9%	-16.1%	11.4%	-8.0%	-0.3%
CC(=O)n1cc(C=C2C(=O)NC(=O)NC2=O)c2ccccc21	10µM*	32.4%	-15.9%	22.4µM*	?	.
COC(=O)C1=CO[C@@H](C)[C@@H]2CN3CC[C@]4(C(=O)Nc5c4ccc(OC)c5OC)[C@H]3C[C@H]12	.	.	.	2.2%	.	.
C[N+]1([O-])[C@@H]2CC[C@H]1CC(OC(=O)[C@@H](CO)c1ccccc1)C2 (stereo partly drawn)	22.1%[5.15 µM]	.	.	-10.8%	.	.
CC1(C)C(=O)[C@@H]2OC2[C@@]2(C)C1CC(O)[C@]1(C)C2CC[C@@]2(C)C(c3ccoc3)OC(=O)C3OC312 (stereo partly drawn)	.	.	.	-10.7%	.	.
O=C1NC(=O)C(=Cc2csc3ccccc23)C(=O)N1	8.91µM*	7.7%	?	17.8µM*	-10.6%	3.3%
CCCCn1c(O)c(/C=N/N2CCOCC2)c(=O)[nH]c1=S	44.7µM*	50.4%	-18.8%	4.1%	7.6%	-4.5%
COCCNC(=O)c1c(NC(=O)c2ccco2)n(Cc2ccccc2)c2nc3ccccc3nc12	?	70.1%	6.6%	22.4µM*	-4.8%	.
Cc1ccc2c(CN3CC=C(c4ccccc4)CC3)cc(=O)oc2c1C	50.1µM*	12.6%	-0.8%	-5.3%	-24.2%	-4.3%
Cn1c(=O)c2c(-c3ccccc3)n3c(c2n(C)c1=O)C(c1cc(Cl)ccc1O)Nc1ccccc1-3 (stereo not drawn)	?	17.1%	-21.9%	.	-24.5%	.
Cc1cc(C)nc(NS(=O)(=O)c2ccc(N=Cc3c(O)n(C)c(=O)n(C)c3=O)cc2)n1	10.3%[59 µM]	37.3%	-9.1%	-17.5%	-20.4%	1.1%
CC1OC(O[C@@H]2C(O)CC(O[C@@H]3C(O)C[C@@H](OC4CC[C@]5(C)[C@H](CC[C@H]6[C@@H]5CC[C@]5(C)C(C7=CC(=O)OC7)C(O)C[C@@]65O)C4)OC3C)OC2C)CC(O)C1O (stereo partly drawn)	.	.	.	-10.0%	.	.
CC(=Nc1c(C)n(C)n(-c2ccccc2)c1=O)c1c(O)n(Cc2ccccc2)c(=O)[nH]c1=O	.	25.3%	4.4%	6.0%	-28.8%	3.8%
Cc1cccc(-n2c(C)n[nH]c2=S)c1C	?	44.6%	4.7%	-14.0%	44.7µM*	.
